Bioassay records deposited in PubChem by several laboratories.
Yp Topo-I inh = blocks Yersinia pestis topoisomerase I activity. Y. pestis Topo-I cleavage product accumulation, plate reader. activity, % at 10 µM. 0.064% of 360,000 active; in the data active means activity above about 50%, passing the limit was not always enough
Mtb BioA inh = BioA (M. tuberculosis) enzyme inhibition; purified M. tuberculosis BioA enzyme, plate reader; inhibition, % at 9.99 µM; 0.096% of 360,000 active; AID 602481; in the data active means inhibition above about 40%
PfHsp40 yeast = rescue of PfHsp40-mediated yeast toxicity | S. cerevisiae expressing PfHsp40, growth rescue, ATP luminescence | growth rescue, % at 12.5 µM | 0.68% of 340,000 active | AID 504582; in the data active means growth rescue above about 28%, passing the limit was not always enough;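 further: yeast W303a lacking pdr1 and pdr3 grown in galactose medium; growth measured after three days at 30 °C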
MazF activator = activators of E. coli MazEF toxin-antitoxin RNase | 0.32% of 350,000 active | activation, % at 20 µM | P0AE70 | AID 504720 | FAM/BHQ RNA-DNA oligo cleavage fluorescence, 5 h; in the data active means activation above about 50%
Target sequence (P0AE70 whole entry, looked up): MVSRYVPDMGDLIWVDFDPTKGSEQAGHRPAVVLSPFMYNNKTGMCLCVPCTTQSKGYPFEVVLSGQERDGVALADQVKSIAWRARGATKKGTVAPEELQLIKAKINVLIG
3CLpro inhibitor = SARS-CoV 3CLpro protease inhibition; P0C6X7; inhibition, % at 6 µM; 0.14% of 290,000 active; recombinant SARS-CoV 3CLpro, quenched FRET peptide cleavage; AID 1706; in the data active means inhibition above about 12%
BJeLR viability = kills HRASV12-expressing BJeLR cells; AID 1554; 0.17% of 300,000 active; BJeLR (HRASV12) viability, CellTiter-Glo ATP luminescence, 48 h; inhibition, % (no concentration beside the values); in the data active means inhibition above about 50%
The depositor's hits bear a star. An excerpt weighted towards active compounds, which were near 1.1% of everything screened.

For O=C(Nc1ccc2nn(-c3ccccc3)nc2c1)c1ccc2c(c1)OCCO2 the results were Yp Topo-I inh -7, Mtb BioA inh 0, PfHsp40 yeast 1, MazF activator 8, 3CLpro inhibitor 2 and BJeLR viability 6.
`O=C(Nc1cccc(-c2nc3ccccc3s2)c1)c1cccs1` gave Yp Topo-I inh -22, PfHsp40 yeast 403*, MazF activator 3, 3CLpro inhibitor 2 and BJeLR viability -2.
CCCCCCCCCCOC(=O)Cn1c(COc2ccccc2)[n+](C)c2ccccc21 was read as Yp Topo-I inh -17, Mtb BioA inh 37, PfHsp40 yeast 336*, MazF activator -58, 3CLpro inhibitor -1 and BJeLR viability 5.
`c1ccc(CN2CCC(N3CCC(N4CCCCCC4)CC3)CC2)cc1` gave Yp Topo-I inh -17, Mtb BioA inh -2, PfHsp40 yeast 0, MazF activator 14, 3CLpro inhibitor 1 and BJeLR viability -3.
Screening COc1ccccc1Nc1nc2ccc(C)cc2cc1C#N returned Yp Topo-I inh 0, Mtb BioA inh -1, PfHsp40 yeast -1, MazF activator 78*, 3CLpro inhibitor -4 and BJeLR viability -3.
For COc1ccc(-c2ccc(-c3noc(-c4ccccc4OC)n3)c(OC)n2)cc1 the results were Yp Topo-I inh 10, PfHsp40 yeast 0, MazF activator 61*, 3CLpro inhibitor 6 and BJeLR viability 14.
Screening C=CCNC(=S)N1CCC(Cc2ccccc2)CC1 returned Yp Topo-I inh 7, Mtb BioA inh 2, PfHsp40 yeast 91*, MazF activator 2, 3CLpro inhibitor 2 and BJeLR viability -2.
Cc1[nH]n(C(N)=S)c(=O)c1N=Nc1ccc2ccccc2c1 was read as Yp Topo-I inh 1, PfHsp40 yeast 55*, MazF activator 2, 3CLpro inhibitor 2 and BJeLR viability 3.
Screening Cc1ccc(/C=C2\SC(=S)N(CC3CCCO3)C2=O)o1 (stereo not drawn) returned Yp Topo-I inh -1, PfHsp40 yeast 2, MazF activator 1, 3CLpro inhibitor -6 and BJeLR viability 86*.
CCCCC(=O)NC(=S)NNC(=O)CCc1ccccc1 was read as Yp Topo-I inh -3, Mtb BioA inh -2, PfHsp40 yeast 337*, MazF activator -1, 3CLpro inhibitor -4 and BJeLR viability -9.
CC(=O)c1ccc(N2CCN(C(=O)c3ccco3)CC2)c(F)c1 was read as Yp Topo-I inh 0, Mtb BioA inh 21, PfHsp40 yeast 1, MazF activator -3, 3CLpro inhibitor 2 and BJeLR viability 13.
Screening CN=c1scc(-c2ccccc2F)n1/N=C/c1ccc(O)c(O)c1O returned Yp Topo-I inh -12, Mtb BioA inh -2, PfHsp40 yeast 30*, MazF activator -13, 3CLpro inhibitor 3 and BJeLR viability 10.
`CCOCCOC(=O)c1[nH]c2c(c1C)C(=O)CC(c1cc(OC)c(OC)c(OC)c1)C2` (stereo not drawn) gave Yp Topo-I inh 16, Mtb BioA inh 15, PfHsp40 yeast 0, MazF activator 4, 3CLpro inhibitor -3 and BJeLR viability 5.
CC(C)NC(=O)N[C@H]1CC[C@H](CCNS(=O)(=O)c2ccc(Cl)cc2)O[C@@H]1CO was read as Mtb BioA inh 0.
For CC(C)(C)P(=O)(NCc1ccccc1)c1ccccc1 (stereo not drawn) the results were Yp Topo-I inh 19, Mtb BioA inh 0, PfHsp40 yeast 53*, MazF activator 8 and 3CLpro inhibitor 3.
Screening CSc1ncc(Cl)c(C(=O)Nc2sc3c(c2C(=O)NCc2ccco2)CCCC3)n1 returned 3CLpro inhibitor 5.
`Cc1nnc(SCC(=O)N2c3ccccc3C(C)(c3ccccc3)CC2(C)C)s1` (stereo not drawn) gave Yp Topo-I inh 59*, PfHsp40 yeast 9, MazF activator 13, 3CLpro inhibitor 5 and BJeLR viability -5.
Screening O=C(Nc1cccc2ncccc12)c1ccc(F)cc1 returned Yp Topo-I inh 1, PfHsp40 yeast -2, MazF activator 3, 3CLpro inhibitor -1 and BJeLR viability 10.
Screening C=C(C)C1Cc2c(C)nn(-c3nc(C)cc(C)n3)c2C1 (stereo not drawn) returned Yp Topo-I inh 23, Mtb BioA inh 0, PfHsp40 yeast 113*, MazF activator 1, 3CLpro inhibitor 2 and BJeLR viability -2.
For COc1ccc(-c2cc(-c3ccccc3)n[nH]2)c(O)c1 the results were Yp Topo-I inh -5, Mtb BioA inh 1, PfHsp40 yeast 80*, MazF activator 1, 3CLpro inhibitor 4 and BJeLR viability -1.
For CO[C@@H]1CN(C)C(=O)c2ccc(NC(=O)C3CC3)cc2OC[C@H](C)N(Cc2ccccc2)C[C@H]1C the results were Mtb BioA inh 2.
For Cc1ccc(-n2c(-c3ccc(Br)cc3)c[n+]3c2CCc2ccc4cccnc4c2-3)cc1 the results were Yp Topo-I inh 43, Mtb BioA inh 33, PfHsp40 yeast 9, MazF activator -19, 3CLpro inhibitor 1 and BJeLR viability 77*.
For COc1cc2c(cc1OC)/C(=C/C(=O)c1ccccc1)NCC2 the results were Yp Topo-I inh 6, Mtb BioA inh 3, PfHsp40 yeast 41*, MazF activator 3, 3CLpro inhibitor -1 and BJeLR viability 7.
`CCc1cc2cc3c(cc2nc1SCC(=O)Nc1nccs1)OCO3` gave Yp Topo-I inh 2, Mtb BioA inh -1, PfHsp40 yeast -1, MazF activator 56*, 3CLpro inhibitor 5 and BJeLR viability 2.
Cc1ccc(S(=O)(=O)Nc2cccc3c2O[C@@H](CN(C)S(=O)(=O)c2cn(C)cn2)[C@@H](C)CN([C@@H](C)CO)C3=O)cc1 was read as Mtb BioA inh 4.
COc1ccc2nc(SCC(=O)NN)cc(C)c2c1 was read as Yp Topo-I inh 10, Mtb BioA inh 0, PfHsp40 yeast 0, MazF activator -2, 3CLpro inhibitor -1 and BJeLR viability -9.
Screening COc1ccc(CN(C)C[C@H]2Oc3ccc(NS(=O)(=O)c4ccc(F)cc4)cc3CC(=O)N([C@@H](C)CO)C[C@@H]2C)cc1 returned Mtb BioA inh 1.
`C(=N\n1cnnc1)/c1cccc(Oc2ccccc2)c1` gave Yp Topo-I inh 11, Mtb BioA inh 3, PfHsp40 yeast 1, MazF activator 8, 3CLpro inhibitor 2 and BJeLR viability 7.
For C[C@@H]1CCCCO[C@@H](CN(C)CC2CC2)[C@H](C)CN([C@H](C)CO)C(=O)c2cc(NC(=O)Nc3cccc4ccccc34)ccc2O1 the results were Mtb BioA inh -1.
